High-throughput results (PubChem BioAssay)
Shown are actives, neighbours in structure and some others; about 2.2% of the full set was active somewhere.
ID4 binder: binds human ID4 protein on microarray; 31,000 compounds, 1.2% hits; calls only; small molecule microarray, Flag-ID4 binding, fluorescence F/B; call rule not given here;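 note: a binder raises fluorescence above local background on the spot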
Target sequence (P47928 whole entry, looked up): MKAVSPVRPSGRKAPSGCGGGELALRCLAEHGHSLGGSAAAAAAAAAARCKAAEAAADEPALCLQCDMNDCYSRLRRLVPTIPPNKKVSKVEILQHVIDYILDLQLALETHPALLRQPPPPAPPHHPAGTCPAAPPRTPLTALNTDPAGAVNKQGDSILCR
p53 PUMA act: mutant p53 pathway reactivation. SW480 PUMA-promoter luciferase. activation, % at 9.98 µM. 28,000 compounds, 1.5% hits; in the data active = activation above about 52%; inconclusive = no clear call, values can overlap the other calls
The depositor's hits bear a star; i = inactive; ? = inconclusive; . = not tested or not shown; + = active, no number.

SMILES	ID4 binder	p53 PUMA act
Cc1cc(OCC(=O)Nc2ccc(CC#N)cc2)ccc1[N+](=O)[O-]	i	9
Cc1cc(C)c(NC(=O)CSc2nc3ccc(NC(=O)c4ccccc4Cl)cc3s2)c(C)c1	i	12
COc1cc(NC(=O)COc2ccccc2[N+](=O)[O-])ccc1NC(=O)c1cccs1	i	-12
Cc1ccc(-c2nc3ccccc3[nH]2)cc1NC(=O)COc1ccc(C(C)C)cc1	i	1
CC(C(=O)Nc1ccccc1Cl)N(c1ccc(Cl)cc1)S(C)(=O)=O (stereo not given)	i	11
C[C@@H]1CN([C@@H](C)CO)C(=O)c2cc(NC(=O)c3ccncc3)ccc2O[C@@H](C)CCCCO[C@H]1CN(C)C(=O)Nc1cccc2ccccc12	i	-79
COC(=O)c1cc(-c2ccccc2)sc1NC(=S)NC(C)c1cc(OC)ccc1OC (stereo not given)	i	42
Cc1ccc(-c2nnc3c4ccccc4c(C)nn23)cc1S(=O)(=O)N(C)CCO	i	56*
O=C(NCCN1CCOCC1)c1cc2cc(Br)ccc2oc1=O	i	-5
O=c1[nH]c(=S)c2c(n1N1CCOCC1)CCC2	+	1
CCOC(=O)c1ccccc1NC(=O)CC1Sc2ccc(C(F)(F)F)cc2NC1=O (stereo not given)	i	23
CC(C)NC(=O)N(C)C[C@H]1OCCCC[C@@H](C)Oc2ccc(NC(=O)Nc3ccc(C(F)(F)F)cc3)cc2C(=O)N([C@@H](C)CO)C[C@H]1C	i	-64
Cc1sc2ncn(CC(=O)NCc3ccco3)c(=O)c2c1-c1ccc(Cl)cc1	i	-4
N#Cc1cccc(NC(=O)CCCN2C(=O)c3ccccc3C2=O)c1	+	12
COc1ccccc1NC(=O)CSc1ccccn1	i	27
CC(C)CNC(=O)C(=O)NCc1ccccn1	i	2
O=C(O)CCC(=O)Nc1ccc(-c2nc3ccc(C(=O)c4ccccc4)cc3[nH]2)cc1	+	38
O=C(COc1ccc([N+](=O)[O-])cc1)Nc1ccc2oc(-c3cccc(Br)c3)nc2c1	i	3
COc1ccccc1OCC(=O)Nc1ccc(C)cc1[N+](=O)[O-]	i	119*
COc1ccc(NC(=O)CSc2ccccn2)c([N+](=O)[O-])c1	i	62*
Cc1ccc(NC(=O)C(=O)NCc2ccccn2)cc1C	i	94*
Cc1ccc(NC(=O)COc2ccc(Br)cc2CO)cc1	i	68*
CNC[C@@H]1Oc2c(NC(=O)c3ccc(-c4nccs4)cc3)cccc2C(=O)N([C@H](C)CO)C[C@H]1C	+	-12
O=C(Nc1ccc(S(=O)(=O)N2CCOCC2)cc1)c1cc(-c2ccncc2)nc2c(Cl)cccc12	i	-21
O=C(Nc1cccc(C(F)(F)F)c1)c1cc([N+](=O)[O-])ccc1NCc1cccnc1	i	11
SMILES	ID4 binder	p53 PUMA act
CC(C)(C)C(=O)CSc1nnc(-c2ccco2)o1	i	70*
Cc1cc(C)nc(SCC(O)COc2ccccc2)n1 (stereo not given)	i	?
Cc1ccccc1C(=O)Nc1ccc2nc(SCC(=O)Nc3ccccc3)sc2c1	i	-12
COc1cc(NC(=O)COc2cccc(C)c2)c(OC)cc1Cl	i	35
COc1ccc(C(=O)n2nc(-c3ccc(Cl)cc3)nc2NCc2ccco2)cc1	i	118*
O=C(Cn1c(COc2ccccc2)nc2ccccc21)N1CCOCC1	i	-12
CC1=C[C@@H](O)[C@H]2C(C)(C)CCC[C@]2(C)[C@@]1(O)CO	i	.
COc1ccc(CCC(=O)c2ccc(OC)cc2O)cc1	i	59*
COc1cc(/C=C/c2ccc(OC)cc2OC)cc(OC)c1	i	121*
O=C(CNS(=O)(=O)c1ccccc1)Nc1ccc(Br)cc1F	i	-8
CNC[C@H]1Oc2ccc(NS(=O)(=O)c3ccccc3)cc2CC(=O)N([C@@H](C)CO)C[C@@H]1C	i	2
C[C@@H]1CN([C@H](C)CO)C(=O)c2cc(NC(=O)c3ccncc3)ccc2O[C@H]1CN(C)C	i	0
COc1ccc(Cl)cc1N(CC(=O)Nc1ccccc1C(F)(F)F)S(C)(=O)=O	i	4
O=C(COc1ccc([N+](=O)[O-])cc1)Nc1cccc2cccnc12	i	64*
Nc1cc(=O)[nH]c(SCC(=O)NCc2ccco2)n1	i	-2
CCc1ccc(CCC(=O)Nc2ccc(C)c(C)c2)o1	i	71*
CC(=O)Nc1ccc(S(=O)(=O)Nc2ccc(Oc3cccnc3)cc2)cc1	i	-4
Cc1ccc2oc(-c3ccc(Cl)c(NC(=O)COc4ccc(C)c(C)c4)c3)nc2c1	i	-9
CCOC(=O)c1c(NC(=O)Cn2nc([N+](=O)[O-])c(Cl)c2C)sc2c1CCC2	i	-7
C[C@H](CO)N1C[C@H](C)[C@H](CN(C)S(=O)(=O)c2cn(C)cn2)OCCCC[C@H](C)Oc2ccc(NC(=O)Cc3ccccc3)cc2C1=O	i	2
CC1=NN(c2cc(Cl)cc(Cl)c2)C(=O)CC1	i	8
CC(C)(C)c1ccc(C(=O)Nc2ccc(NC(=O)COc3ccc([N+](=O)[O-])cc3)cc2)cc1	i	-20
COc1ccc(OCC(=O)Nc2ccc(C)cc2[N+](=O)[O-])cc1	i	136*
O=C(COc1ccc(Br)cc1CO)Nc1ccccc1F	i	112*
Cc1ccc(S(=O)(=O)c2nc(-c3ccccc3Cl)oc2NCC2CCCO2)cc1 (stereo not given)	i	3
